Cycloheximide cs: counter-screen hit for Shiga toxin inhibitors, cycloheximide; cell reporter, cycloheximide protein synthesis inhibition counterscreen; max response, %; 300,000 tested, 12% active; in the data active = max response mostly above about 13%, no sharp cut-off; inactive = mostly below about 14%; also: read at 38.3 µM for the half of the compounds with a filed dose; 0% is about no effect
RE007 growth inh: less growth of the S. pombe RE007 Vpr strain. S. pombe RE007 Vpr strain, BacTiter-Glo ATP luminescence, 24 h. Potency, µM (highest dose often 92.2 µM), inactives show at the top dose activity change, negative = less growth, hits mostly inhibitors. 360,000 tested, 0.21% active. AID 651644; active = well fitted falling curve with a large enough effect; inconclusive = small, poorly fitted or top-dose-only effect; inactive = no such curve, though single readings can be large or run the other way; also: potency is read from the fitted curve at half-maximal effect; % is scaled to controls: 0 for no effect and ±100 for the full control effect; nearly all actives have a fitted effect of over 50% in size
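Fission yeast strain RE007, carrying one chromosomally integrated HIV-1 vpr copy, was seeded at OD 0.01 in PMG+AL medium with 23 nL pinned compound. After 24 h at 30 °C and 99% humidity, viability was read by BacTiter-Glo luminescence.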
LmPK inh: blocks Leishmania mexicana pyruvate kinase activity; Potency, µM (top dose mostly 57.5 µM), without a hit: top-dose activity change, negative = inhibition, hits mostly inhibitors; AID 1721; purified LmPK, Kinase-Glo ATP luminescence, 1 h; 290,000 tested, 0.37% active; Q27686; also: potency is read from the fitted curve at half-maximal effect; % is scaled to controls: 0 for no effect and ±100 for the full control effect
Target sequence (Q27686 whole entry, looked up): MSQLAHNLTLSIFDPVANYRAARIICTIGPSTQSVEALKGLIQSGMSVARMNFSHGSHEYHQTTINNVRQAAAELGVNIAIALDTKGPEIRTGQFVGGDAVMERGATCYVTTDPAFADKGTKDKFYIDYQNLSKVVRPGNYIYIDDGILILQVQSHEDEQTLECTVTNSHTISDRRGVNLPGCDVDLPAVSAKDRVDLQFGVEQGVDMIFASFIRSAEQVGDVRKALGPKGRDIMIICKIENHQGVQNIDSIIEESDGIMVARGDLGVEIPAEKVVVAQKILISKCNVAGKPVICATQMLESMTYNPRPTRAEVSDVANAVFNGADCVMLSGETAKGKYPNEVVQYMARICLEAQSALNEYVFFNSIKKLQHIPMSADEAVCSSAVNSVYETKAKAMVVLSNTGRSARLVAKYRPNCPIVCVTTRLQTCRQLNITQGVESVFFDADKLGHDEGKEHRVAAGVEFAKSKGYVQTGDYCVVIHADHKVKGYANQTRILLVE
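Pyruvate kinase activity monitored as ATP production (luciferase luminescence). Conditions: 0.1 nM enzyme, 0.5 mM PEP, 0.1 mM ADP, 1 h, RT; normalized against uninhibited and no-enzyme wells.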
FBPA Giardia inh: inhibitors of Giardia lamblia fructose-1,6-bisphosphate aldolase. A8B2U2. purified Giardia FBPA. Potency, µM (top dose mostly 59.6 µM), without a hit: at the highest dose activity, negative = inhibition, most hits filed as inhibitors. 290,000 tested, 0.71% active. AID 2451; also: potency is read from the fitted curve at half-maximal effect; % is scaled to controls: 0 for no effect and ±100 for the full control effect; nearly all actives have a fitted effect of over 55% in size
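Giardia FBPA (40 nM reagent) was preincubated 10 min at RT with compound (up to 57.5 uM final), then substrate plus GAPDH/TPI/NAD/arsenate coupling system with diaphorase/resazurin was added; resorufin fluorescence (525/598 nm) was read after 20 min.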
TbPYK inhibitor: T. brucei pyruvate kinase inhibition. TbPYK enzyme, Kinase-Glo Plus ATP luminescence, 45 min. Potency, µM (top dose mostly 76.8 µM), inactives show top-dose activity, negative = inhibition, usual class: inhibitors. 410,000 tested, 0.12% active; also: potency is read from the fitted curve at half-maximal effect; % is scaled to controls: 0 for no effect and ±100 for the full control effect; nearly all actives have a fitted effect of over 50% in size
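Quantitative HTS: titrated library compounds versus trypanosomal pyruvate kinase in TEA buffer (pH 7.2) containing KCl, MgCl2, BSA and Tween-20. Reactions were initiated with ADP, 130 uM final. Kinase-Glo Plus luminescence was read after 45 min at RT.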
Shiga inhibitor: Shiga toxin inhibition. Vero cells, Shiga toxin protein synthesis inhibition reporter. AID 2315. 290,000 tested, 9.2% active. inhibition, % at 38.7 µM; in the data active = inhibition mostly above about 28%, no sharp cut-off; inactive = mostly below about 43%; also: 0% is about no effect
* hit, by the source's call; ? = inconclusive; . = not tested or not shown; + = active, no number; [ ] = another dose, or the depositor's remark. Shown is part of a subset that was picked to be rich in hits. Unless noted, calls follow the shape of the dose curve; as a rule, active = well fitted curve in the direction sought with a large enough effect; inconclusive = small, poorly fitted or top-dose-only effect, or another doubt; inactive = no such curve, though single readings can be large; an effect the other way counts as inactive or inconclusive.

SMILES	Cycloheximide cs	RE007 growth inh	LmPK inh	FBPA Giardia inh	TbPYK inhibitor	Shiga inhibitor
COc1ccc(-c2nc(CN3CCC(C(=O)NCCCN4CCN(c5ccccc5F)CC4)CC3)c(C)o2)cc1OC	.	.	.	.	9.9%	.
Cc1ccc(CNC(=O)CN2C(=O)NC(C)(c3ccc(Cl)cc3)C2=O)cc1 (centres undefined)	-1.2	-2.3%	0.0%	4.7%	-19.3%	-2.1
COc1ccccc1OCc1ccc(C(=O)NC2CCCCC2)o1	-2.2	8.3%	0.8%	-0.7%	-0.6%	-2.3
CCN1CCN(Cc2c(O)ccc3c(=O)c(Oc4ccccc4C(C)C)c(C(F)(F)F)oc23)CC1	.	.	.	.	-11.1%	.
Cc1sc(NC(=O)C2c3ccccc3Oc3ccccc32)c(C(=O)OC(C)C)c1C	.	.	.	.	-4.1%	.
Cc1ccc(CNC(=O)c2ccc(CSCc3ccccc3Cl)o2)cc1	.	.	.	.	-5.6%	.
O=C(CSc1nc(-c2ccccc2Cl)ns1)Nc1ccc2c(c1)OCO2	15.2*	2.3%	1.1%	-2.6%	-5.3%	22.7
CSc1ccccc1C(=O)Nc1cc(C)cc(C)c1	3.5	?	-4.1%	-7.7%	1.4%	56.7
CCN1CCN(C(=S)Nc2ccc([N+](=O)[O-])cc2)CC1	21.4*	-16.4%	3.6%	-16.6%	-9.7%	16.8
CC(=O)Nc1ccc2nc(NC(=O)c3ccco3)sc2c1	25.3*	-23.4%	-15.2%	-9.9%	4.7%	36.2*
CCc1ccc2c(c1)C1(C(=O)N2)N2CCCC2C(C(=O)c2ccc3ccccc3c2)C12C(=O)Nc1ccccc12 (centres undefined)	45.9*	2.8%	-7.3%	-10.2%	-11.2%	64.9*
Cn1nc(-c2ccccn2)nc2c(=O)n(C)c(=O)nc1-2	8.0	-6.5%	0.1%	?	0.0%	24.6
COc1ccccc1C(=O)Nc1nc(-c2ccc3c(c2)OCCO3)cs1	27.9*	-1.0%	-1.2%[11.5 µM]	3.0%	0.3%	56.7*
Cc1ccc2c(c1)-c1c(c(C(=O)N3CCN(c4cc(C)ccc4C)CC3)nn1C)CS2	.	.	.	.	-13.8%	.
COc1ccc(CNC(=O)CCc2nc3cccnc3n2Cc2ccccc2)cc1	.	.	.	.	-15.9%	.
O=C(Nc1ccc(Cl)c(C(F)(F)F)c1)C(=O)N1CCCCC1	26.8*	24.7%	-4.7%	-1.0%	3.5%	61.3
COc1ccccc1N/N=C(\C#N)C(=N)N1CCOCC1	6.4	-3.1%	1.7%	-10.6%	-0.7%	13.6
CC(=O)Nc1ccc(NC(=S)Nc2ccc(Br)cc2)cc1	-1.6	-10.5%	0.0%	-3.7%	-6.5%	-0.4
COc1ccc2c(c1)c(CC(=O)NCc1ccc3c(c1)OCO3)c(C)n2C(=O)c1ccc(Cl)cc1	.	.	.	2.1%	.	.
O=C(NC(=O)c1ccc(Cl)cc1)Nc1ccc(-c2cnco2)cc1	-1.2	.	0.8%	2.0%	.	-8.8
COc1ccccc1Cc1c(-c2ccc(Cl)cc2)nc2ccc(Br)cn12	.	-6.8%	.	.	-3.5%	.
COC(=O)c1ccc2c(=O)n(CCCCCC(=O)N3CCN(c4cc(C)ccc4C)CC3)c(=O)[nH]c2c1	.	.	.	.	-4.2%	.
O=C1OC(c2ccccc2)/C(=C(/O)c2ccc(Cl)cc2)C1=O (centres undefined)	13.1	26.9%	2.7%	?	4.0%	11.8
O=C(COC(=O)C1=COCCO1)Nc1ccc2c(c1)OCO2	38.8*	3.8%	12.8%	-14.0%	-0.3%	153.8
CCn1cnc2cc(NCc3ccc(N(C)C)cc3)ccc21	52.3*	-1.7%	-1.8%	1.1%	-11.9%	153.6*
SMILES	Cycloheximide cs	RE007 growth inh	LmPK inh	FBPA Giardia inh	TbPYK inhibitor	Shiga inhibitor
CC(C)c1ccc(/C=C2\SC(=S)N(CC(=O)NCCCN3CCOCC3)C2=O)cc1	39.1*	1.0%	-3.1%	.	-10.1%	46.4
CCC(C)c1ccc(NC(=O)COC(=O)C2=COCCO2)cc1 (centres undefined)	15.6	7.6%	-1.8%	-2.1%	5.4%	21.1
O=C(Nc1cccnc1)Nc1ccc(F)c(Cl)c1	14.5*	0.5%	-4.3%	3.3%	-12.7%	26.0
CCCNC(=O)CCn1nc(-c2ccc(C)cc2)c2ccccc2c1=O	-1.4	-0.7%	1.1%	4.6%	-0.3%	6.6
CN(C)C(=O)COc1ccc(Oc2ccccc2)cc1	31.0*	10.3%	0.7%	-2.8%	2.7%	40.7*
COc1ccc2oc(-c3cccc(NC(=O)c4sc5c([N+](=O)[O-])cccc5c4Cl)c3)nc2c1	.	.	.	.	3.9%	.
COCCn1c(SCC(=O)c2ccc3c(c2)OCCO3)nnc1-c1ccoc1C	110.6*	19.3%	-1.9%	-0.6%	-17.2%	104.5*
COc1ccccc1/C=C/C(=O)NC(=S)Nc1ccccn1	45.5*	-16.6%	5.8%	-11.5%	-2.3%	105.3*
CC(=O)NCCC1CCCCN1C(=O)c1cc(COc2cc(C)ccc2C)on1 (centres undefined)	44.7*	-13.0%	-0.6%	.	0.0%	101.2*
CCC(=O)N1CCc2cc(Br)cc(S(=O)(=O)CCC(=O)NCc3ccc(F)cc3)c21	.	.	.	.	1.2%	.
CN(C)/C=C1/C(=O)N(c2ccc([N+](=O)[O-])cc2)N=C1c1ccccc1	34.2*	.	-2.9%	-0.1%	.	82.7*
O=C(Nc1ccc(Cl)cn1)c1ccc2ccccc2n1	16.7	9.0%	-0.3%	2.5%	-4.3%	10.0
Cc1ccc(NC(=O)OCc2cc(-c3ccccc3)on2)cc1	37.6*	-11.9%	-0.8%	6.6%	0.2%	74.9*
COc1cc2c(C#N)c(N3CCc4ccccc4C3)nc(N)c2c(N)n1	13.5	12.9%	1.2%	1.77µM*	-1.0%	19.5
O=c1[nH]c(O)c(N=Nc2ccc3c(c2)OCCO3)c(=O)[nH]1	31.8*	43.8%	-25.3%	-4.3%	-3.6%	88.1*
N#C/C(=N\Nc1ccc(Br)cc1)C(=N)N1CCOCC1	69.1*	3.0%	2.8%[11.5 µM]	?	0.6%	107.2*
Cc1ccccc1OCc1nc2ccccc2c(=O)n1/N=C/c1cccc([N+](=O)[O-])c1	23.0*	2.9%	-0.2%	3.5%	-7.9%	+
O=C1CCC(C(=O)OCc2nnc(-c3ccccc3)o2)=NN1	.	-9.0%	.	.	4.2%	.
C=C(C(=O)c1ccccc1)C(C)C(=C)C(=O)c1ccccc1	37.9*	20.1%	-3.1%	14.6%	-6.2%	17.0
COc1ccc(NC(=O)CSc2ccccc2)c([N+](=O)[O-])c1	60.2*	19.4%	0.0%	-16.1%	-0.8%	98.8*
CC(C)(C)c1ccc(CN(Cc2ccco2)c2cnc(S(C)(=O)=O)nc2C(=O)Nc2ccc(F)cc2)cc1	.	.	.	.	4.0%	.
CCc1cccc(NC(=O)CCc2c(C)nn(-c3ccc(N4CCOCC4)nn3)c2C)c1	26.0*	-0.5%	3.4%	.	-9.0%	26.8
CC(=O)Nc1ccc(C=NNc2nnc(NN=Cc3ccc(NC(C)=O)cc3)c3ccccc23)cc1	.	3.7%	.	.	2.7%	.
Cc1ccc(OCCNC(=O)c2ccco2)cc1C	16.7*	-16.3%	-3.5%	-3.0%	-0.1%	73.7*
O=C(c1ccc2nc(Cc3cccc(Cl)c3)oc2c1)N1CCOCC1	58.9*	?	-4.8%	.	5.0%	68.9*
CCOC(=O)NC(=O)/C(C#N)=N/Nc1ccc(F)cc1	4.4	-8.2%	-0.1%	-15.7%	-2.6%	12.3
CCOC(=O)c1c(C)[nH]c(C)c1S(=O)(=O)N1CCC(C(=O)NCc2ccc(F)cc2)CC1	.	.	.	.	2.8%	.

Screens: PubChem BioAssay, National Center for Advancing Translational Sciences (NCATS)
